# Laboratory results: the supplement of paper PMC8728848
# Shown is part of a subset that was picked to be rich in the strongest signals.
# Experiments:
# Test in all cases: glycan array binding signal (z-score within array); higher = stronger binding
# Conditions in all cases: glycan notation: IUPAC condensed, linker removed
# [1] = target: GlcNAc(a1-3)Gal(b1-4)GlcNAc
# Summary of the method: (§1)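 The Consortium for Functional Glycomics database supplied 3228 glycan arrays, of which those lacking an available protein sequence were dropped. The binding signal, a within-array Z-score, was averaged across arrays of the same protein sequence and across linkers. Negative scores can be read as non-binding.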
# [2] = target: GlcNAc(b1-2)Man(a1-3)[GlcNAc(b1-4)][GlcNAc(b1-2)Man(a1-6)]Man(b1-4)GlcNAc(b1-4)[Fuc(a1-6)]GlcNAc
# Summary of the method: as §1
# [3] = target: GlcNAc(b1-2)[GlcNAc(b1-6)]Man(a1-6)[GlcNAc(b1-2)Man(a1-3)]Man(b1-4)GlcNAc(b1-4)[Fuc(a1-6)]GlcNAc
# Summary of the method: as §1
# [4] = target: GlcNAc(b1-3)Gal(b1-4)GlcNAc(b1-3)Gal(b1-4)GlcNAc(b1-2)[GlcNAc(b1-3)Gal(b1-4)GlcNAc(b1-3)Gal(b1-4)GlcNAc(b1-6)]Man(a1-6)[GlcNAc(b1-3)Gal(b1-4)GlcNAc(b1-3)Gal(b1-4)GlcNAc(b1-2)Man(a1-3)]Man(b1-4)GlcNAc(b1-4)[Fuc(a1-6)]GlcNAc
# Summary of the method: as §1
# [5] = target: GlcNAc(b1-3)Gal(b1-4)GlcNAc(b1-3)Gal(b1-4)GlcNAc(b1-3)Gal(b1-4)GlcNAc(b1-2)Man(a1-3)[GlcNAc(b1-3)Gal(b1-4)GlcNAc(b1-3)Gal(b1-4)GlcNAc(b1-3)Gal(b1-4)GlcNAc(b1-2)Man(a1-6)]Man(b1-4)GlcNAc(b1-4)GlcNAc
# Summary of the method: as §1
# [6] = target: Kdn(a2-3)Gal(b1-3)GalNAc
# Summary of the method: as §1
# [7] = target: Man(a1-2)Man(a1-2)Man(a1-3)Man
# Summary of the method: as §1
# [8] = target: Man(a1-3)[Man(a1-6)]Man(b1-4)GlcNAc(b1-4)[Fuc(a1-6)]GlcNAc
# Summary of the method: as §1
# [9] = target: Neu5Ac(a2-3)Gal(b1-3)[Neu5Ac(a2-6)]GalNAc
# Summary of the method: as §1
# [10] = target: Neu5Ac(a2-3)Gal(b1-3)]Neu5Ac(a2-3)Gal(b1-4)]GlcNAc
# Summary of the method: as §1
# [11] = target: Neu5Ac(a2-3)Gal(b1-4)GlcNAc(b1-2)Man(a1-3)[Neu5Ac(a2-3)Gal(b1-4)GlcNAc(b1-2)Man(a1-6)]Man(b1-4)GlcNAc(b1-4)[Fuc(a1-6)]GlcNAc
# Summary of the method: as §1
# [12] = target: Neu5Ac(a2-3)Gal(b1-4)GlcNAc(b1-2)[Neu5Ac(a2-3)Gal(b1-4)GlcNAc(b1-4)]Man(a1-3)[GlcNAc(b1-4)][Neu5Ac(a2-3)Gal(b1-4)GlcNAc(b1-2)[Neu5Ac(a2-3)Gal(b1-4)GlcNAc(b1-6)]Man(a1-6)]Man(b1-4)GlcNAc(b1-4)GlcNAc
# Summary of the method: as §1
# [13] = target: Neu5Ac(a2-3)Gal(b1-4)GlcNAc(b1-2)[Neu5Ac(a2-3)Gal(b1-4)GlcNAc(b1-4)]Man(a1-3)[GlcNAc(b1-4)][Neu5Ac(a2-3)Gal(b1-4)GlcNAc(b1-4)Man(a1-6)]Man(b1-4)GlcNAc(b1-4)GlcNAc
# Summary of the method: as §1
# [14] = target: Neu5Ac(a2-3)Gal(b1-4)GlcNAc(b1-6)GalNAc
# Summary of the method: as §1
# [15] = target: Neu5Ac(a2-3)Gal(b1-4)[Fuc(a1-3)]GlcNAc
# Summary of the method: as §1
# [16] = target: Neu5Ac(a2-3)Gal(b1-4)[Fuc(a1-3)]GlcNAc(b1-3)GalNAc
# Summary of the method: as §1
# [17] = target: Neu5Ac(a2-3)Gal6S(b1-4)GlcNAc
# Summary of the method: as §1
# [18] = target: Neu5Ac(a2-6)Gal(b1-4)GlcNAc(b1-2)Man(a1-3)Man(b1-4)GlcNAc(b1-4)GlcNAc
# Summary of the method: as §1
# [19] = target: Neu5Ac(a2-6)Gal(b1-4)GlcNAc(b1-3)Gal(b1-4)GlcNAc(b1-3)Gal(b1-4)GlcNAc(b1-2)Man(a1-3)[Neu5Ac(a2-6)Gal(b1-4)GlcNAc(b1-3)Gal(b1-4)GlcNAc(b1-3)Gal(b1-4)GlcNAc(b1-2)Man(a1-6)]GalNAc
# Summary of the method: as §1
# [20] = target: Neu5Ac(a2-6)Gal(b1-4)GlcNAc(b1-6)[Gal(b1-3)]GalNAc
# Summary of the method: as §1
# [21] = target: Neu5Ac(a2-6)Gal(b1-4)GlcNAc6S
# Summary of the method: as §1
# [22] = target: Neu5Ac(a2-6)GlcNAc(b1-4)GlcNAc
# Summary of the method: as §1
# [23] = target: Neu5Ac(a2-8)Neu5Ac(a2-3)Gal(b1-3)GalNAc(b1-4)[Neu5Ac(a2-3)]Gal(b1-4)Glc
# Summary of the method: as §1
# [24] = target: Neu5Ac(a2-8)Neu5Ac(a2-3)[Gal(b1-3)GalNAc(b1-4)]Gal(b1-4)Glc
# Summary of the method: as §1
# [25] = target: Neu5Gc(a2-8)Neu5Gc(a2-3)Gal(b1-4)GlcNAc
# Summary of the method: as §1
# [26] = target: Neu5Gc(a2-8)Neu5Gc(a2-6)Gal(b1-4)GlcNAc
# Summary of the method: as §1
binder,measurement,setting,value
"Erv41-EDTA (Saccharomyces cerevisiae), Q04651 (protein) MKFLVNVALVFMVVYISYIYAAAPEHHHHHHDYDIPTTENLYFQGAMGYIDQQYVVDSQVRDTVQINMDIYVNTKCDWLQINVRDQTMDRKLVLEELQLEEMPFFIPYDTKVNDINEIITPELDEILGEAIPAEFREKLDTRSFFDESDPNKAHLPEFNGCHVFGSIPVNRVSGELQITAKSLGYVASRKAPLEELKFNHVINEFSFGDFYPYIDNPLDNTAQFNQDEPLTTYVYYTSVVPTLFKKLGAEVDTNQYSVNDYRYLYKDVAAKGDKMPGIFFKYNFEPLSIVVSDVRL",glycan array binding signal (z-score),[1],-0.577
same,glycan array binding signal (z-score),[2],0.162
same,glycan array binding signal (z-score),[3],2.54
same,glycan array binding signal (z-score),[4],1.25
same,glycan array binding signal (z-score),[5],0.272
same,glycan array binding signal (z-score),[6],0.349
same,glycan array binding signal (z-score),[7],-0.638
same,glycan array binding signal (z-score),[8],-0.081
same,glycan array binding signal (z-score),[9],-0.609
same,glycan array binding signal (z-score),[10],-0.585
same,glycan array binding signal (z-score),[11],2.09
same,glycan array binding signal (z-score),[12],1.18
same,glycan array binding signal (z-score),[13],-0.72
same,glycan array binding signal (z-score),[14],-0.767
same,glycan array binding signal (z-score),[15],0.162
same,glycan array binding signal (z-score),[16],1.5
same,glycan array binding signal (z-score),[17],0.025
same,glycan array binding signal (z-score),[18],1.97
same,glycan array binding signal (z-score),[19],2.65
same,glycan array binding signal (z-score),[20],0.134
same,glycan array binding signal (z-score),[21],-0.865
same,glycan array binding signal (z-score),[22],0.004
same,glycan array binding signal (z-score),[23],-0.348
same,glycan array binding signal (z-score),[24],1.35
same,glycan array binding signal (z-score),[25],0.393
same,glycan array binding signal (z-score),[26],1.14
